These results are taken from PubChem BioAssay (EPA / NIEHS).

Molecules are shown by their SMILES. Some structures have more than one record in an assay (separate samples or runs), and their calls can disagree. The source made the active and inactive calls. How the source made its calls: active means hit-call score of the fitted dose curve at least 0.9, where 1 is the maximum; inactive means score below 0.9.

Broadly, the AC50 is the concentration giving half of the maximal activity seen.

Chain of CCAAT/enhancer-binding protein beta (Homo sapiens) (P17676 whole entry, looked up): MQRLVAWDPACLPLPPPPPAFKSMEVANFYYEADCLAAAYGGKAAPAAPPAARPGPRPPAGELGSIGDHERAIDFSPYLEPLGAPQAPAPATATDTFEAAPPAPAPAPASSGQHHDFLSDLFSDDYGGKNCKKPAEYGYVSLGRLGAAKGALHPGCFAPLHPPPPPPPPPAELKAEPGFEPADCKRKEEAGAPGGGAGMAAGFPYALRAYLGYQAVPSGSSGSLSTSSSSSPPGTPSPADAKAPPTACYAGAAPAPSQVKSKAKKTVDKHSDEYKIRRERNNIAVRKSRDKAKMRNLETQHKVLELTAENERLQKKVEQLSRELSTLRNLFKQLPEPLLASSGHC

This experiment addresses CCAAT/enhancer-binding protein beta (Homo sapiens) (UniProt P17676). Nature of the experiment: ATG_C_EBP_CIS: Attagene CIS-FACTORIAL HepG2 Assay for human CCAAT/Enhancer Binding Protein (C/EBP) beta (AID 2282927). As to conditions: HepG2 Attagene cis-factorial transcription factor reporter; actives raise or lower the signal. The procedure:
ATG_CIS is a cell-based, multiplexed-readout assay that uses HepG2, a human liver cell line, with measurements taken at 24 hours after chemical dosing in a 24-well plate.ATG_C_EBP_CIS is one of 52 assay component(s) measured or calculated from the ATG_CIS assay. It is designed to make measurements of mRNA induction, a form of inducible reporter, as detected with fluorescence intensity signals by Reverse transcription polymerase chain reaction (RT-PCR) and Capillary electrophoresis technology.Data from the assay component ATG_C_EBP_CIS was analyzed into 1 assay endpoint. This assay endpoint, ATG_C_EBP_CIS, was analyzed with bidirectional fitting relative to DMSO as the negative control and baseline of activity. Using a type of inducible reporter, measures of mRNA for gain or loss-of-signal activity can be used to understand the reporter gene at the transcription factor-level as they relate to the gene CEBPB. Furthermore, this assay endpoint can be referred to as a primary readout, because this assay has produced multiple assay endpoints where this one serves a reporter gene function. To generalize the intended target to other relatable targets, this assay endpoint is annotated to the dna binding intended target family, where the subfamily is basic leucine zipper.
Human liver HepG2 cells are transiently transfected with multiple reporter transcription units (MRTUs) in 6-well plates using FuGene 6 reagent (Roche; 3 ml FuGene/1 mg DNA). The MRTU constructs are regulated by a cis-regulating element (promoter). […] A major difference between the CIS and TRANS system is that in CIS activities of endogenous TFs are measured, whereas the TRANS assay evaluates changes in activities of exogenous, chimeric NR-Gal4 proteins. […] At the end of 24 hour incubation, total RNA was isolated using TriZol reagent (Invitrogen). The isolated RNA is then reverse-transcribed using oligo(dT) primer and Mo-MLV reverse transcriptase (Invitrogen) with DNAse I (Ambion) treatment for 30 min. The one-tenth of the produced cDNA was amplified by PCR using Taq DNA polymerase (Invitrogen) and two reporter sequence-specific primers. The PCR products were fluorescently labeled by primer extension with 6-arboxyfluorescein (6-FAM) 5'-labeled reporter sequence-specific primer (2 min at 95 C, 20 s at 68 C and 10 min at 72 C) and these products were digested with 5U of HpaI (New England Biolabs) for 2h at 37 C. The fragments were purified using Qiaquick PCR columns (Qiagen), analyzed on an ABI 3130xL genetic analyzer (Applied Biosystems) with peak positions identified by using a set of X-rhodamine (ROX)-labeled MapMarker1000 molecular weight standards (BioVentures). The raw capillary electrophoresis data was processed using Attagraph software (Attagene).
For `CC(C)(C)C(O)C(Oc1ccc(Cl)cc1)n1cncn1` (stereo not given), the AC50 was 7.06 µM (active) and the result was inactive.

For `C[C@H]1[C@H](c2ccc(Cl)cc2)SC(=O)N1C(=O)NC1CCCCC1`, the result was inactive.

For the molecule `OCCOc1ccccc1`, the result was inactive.

Consider `CCCN(CCOc1c(Cl)cc(Cl)cc1Cl)C(=O)n1ccnc1`, for which the result was inactive.

On to `CNC(=O)Oc1ccccc1OC(C)C`, for which the result was inactive.

For `CCOCN(C(=O)CCl)c1c(C)cccc1CC`, the outcome was inactive.

As to `Oc1ccc(Cl)cc1Cc1ccccc1`, the AC50 was 8.76 µM (active) and the outcome was inactive.

Consider `O=C(O)C(F)(F)C(F)(F)C(F)(F)C(F)(F)C(F)(F)C(F)(F)C(F)(F)F`, for which the result was inactive.

Take `CCC(C)Nc1c([N+](=O)[O-])cc(C(C)(C)C)cc1[N+](=O)[O-]` (stereo not given): the result was inactive.

For `O=S1OCC2C(CO1)C1(Cl)C(Cl)=C(Cl)C2(Cl)C1(Cl)Cl` (stereo not given), the outcome was inactive.

Consider `Oc1cc(Cl)ccc1Oc1ccc(Cl)cc1Cl`, for which the outcome was inactive and the AC50 was 20.5 µM (active).

As to `COc1nn(CSP(=S)(OC)OC)c(=O)s1`, the result was inactive.

For the molecule `CC(C)OC(=O)Nc1cccc(Cl)c1`, the AC50 is 22.5 µM (active).

Consider `CC(C)(C)C(O)/C(=C\c1ccc(Cl)cc1Cl)n1cncn1` (stereo not given), for which the result was inactive.

Regarding `CNC(=O)CSP(=S)(OC)OC`, the outcome was inactive.

As to `COC(=O)c1ccccc1S(=O)(=O)NC(=O)Nc1nc(C)nc(OC)n1`, the outcome was inactive.

On to `O=C(Nc1ccccc1)Nc1cnns1`, for which the outcome was inactive.

For the molecule `O=C(O)COc1ccc(Cl)cc1Cl`, the result was inactive.

As to `[2H]C1([2H])[n+]2ccccc2-c2cccc[n+]2C1([2H])[2H]`, the result was inactive.

Take `COP(=S)(OC)Oc1ccc([N+](=O)[O-])cc1`: the outcome was inactive.

`CNC(=O)Oc1cccc(N=CN(C)C)c1`: the AC50 is 50 µM (active).

Regarding `O=C1c2ccccc2C(=O)N1SC(Cl)(Cl)Cl`, the outcome was inactive.

Consider `O=C(O)CCCOc1ccc(Cl)cc1Cl`, for which the result was inactive.

In the case of `CCCN(CCC)c1c([N+](=O)[O-])cc(C(F)(F)F)cc1[N+](=O)[O-]`, the AC50 was 2.59 µM (active).

With `N#CN`, the outcome was inactive.

Regarding `CC1(C)C(C=C(Cl)Cl)C1C(=O)OC(C#N)c1ccc(F)c(Oc2ccccc2)c1` (stereo not given), the result was inactive.

As for `ClC1C(Cl)C(Cl)C(Cl)C(Cl)C1Cl` (stereo not given), the AC50 is 61.8 µM (active) and the result was inactive.

Turning to `CCOC1Oc2ccc(OS(C)(=O)=O)cc2C1(C)C` (stereo not given), the AC50 was 14.5 µM (active).

Turning to `CCC(C)(C)C(=O)OC1=C(c2ccc(Cl)cc2Cl)C(=O)OC12CCCCC2`, the outcome was inactive.

For the molecule `CN1CSC(=S)N(C)C1`, the outcome was inactive.

Take `CC(C)N(C(=O)COc1nnc(C(F)(F)F)s1)c1ccc(F)cc1`: the outcome was inactive.

As to `CNC(=O)/C=C(\C)OP(=O)(OC)OC`, the outcome was inactive.

As to `O=[N+]([O-])c1c(Cl)c(Cl)c(Cl)c(Cl)c1Cl`, the result was inactive.

`O=C(NC(=O)c1c(F)cccc1F)Nc1ccc(OC(F)(F)C(F)OC(F)(F)F)c(Cl)c1` (stereo not given): the outcome was inactive.

Consider `CCS(=O)(=O)c1cccnc1S(=O)(=O)NC(=O)Nc1nc(OC)cc(OC)n1`, for which the result was inactive.

`Cc1[nH]c(=O)n(C(C)(C)C)c(=O)c1Cl`: the AC50 was 31.3 µM (active).
